Experimental data reported in the supplement of paper PMC6522484.
“And” between values parts separate entries of the source, which are not always exact repeats. Equal values may be shown once. ± gives the standard deviation of the averaged measurements.

Columns and labels:
[1] = test system: DLD1; assay: cell viability (CellTiter-Glo) relative to plate median (fraction of plate median); higher = more viable cells; settings: 5 µM; treatment time 24 h; reporter: 7TFP
Procedure, shortened: (§1)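 Per-well firefly luciferase or CellTiterGlo luminescence, normalised to the plate median, is what is reported. It was measured in colorectal cancer cells with stable lentiviral TCF/Wnt firefly luciferase reporters after a 24 h treatment with library compounds at a final 5 µM. The mean of two independent replicates is given.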

[2] = test system: HCT116; assay: as above; settings: 5 µM; treatment time 24 h; reporter: TCF4/Wnt
Procedure, shortened: as §1

[3] = test system: SW480; assay: as above; settings: 5 µM; treatment time 24 h; reporter: 7TFP
Procedure, shortened: as §1

[4] = test system: DLD1; assay: TCF/Wnt firefly luciferase reporter signal relative to plate median (fraction of plate median); higher = higher Wnt reporter signal; settings: 5 µM; treatment time 24 h; reporter: 7TFP
Procedure, shortened: as §1

[5] = test system: SW480; assay: as above; settings: 5 µM; treatment time 24 h; reporter: 7TFP
Procedure, shortened: as §1

Structure (SMILES) | cell viability [1] | cell viability [2] | cell viability [3] | TCF/Wnt firefly luciferase reporter signal [4] | TCF/Wnt firefly luciferase reporter signal [5]
COc1ccc(C(=O)CC(=O)c2ccc(C(C)(C)C)cc2)cc1 | 0.879 ± 0.2 | 0.904 ± 0.032 | 1.01 ± 0.021 | 1 ± 0.098 | 1.04 ± 0.18
CC(=O)/N=c1/sc(S(N)(=O)=O)nn1C | 0.987 ± 0.047 | 0.909 ± 0.13 | 1.01 ± 0.053 | 0.865 ± 0.1 | 1.08 ± 0.099
CC(C)CC1NC(=O)C2CCCN2C1=O (single isomer, unassigned; isomere) [Cyclo(leucylprolyl) (Isomere)] | 0.919 ± 0.068 | 0.94 ± 0.016 | 1.02 ± 0.054 | 0.69 ± 0.27 | 1.12 ± 0.064
NCCCCC(=O)O | 0.9365 ± 0.0021 | 0.981 ± 0.098 | 1.03 ± 0.021 | 1.06 ± 0.19 | 0.9645 ± 0.00071
COc1ccc(C(=O)c2ccc(O)cc2)c(O)c1O | 1.015 ± 0.0071 | 0.971 ± 0.028 | 1.04 ± 0.078 | 1.03 ± 0.028 | 1.06 ± 0.057
C=C(C)[C@@H]1CC[C@]2(CO)CC[C@]3(C)[C@H](CC[C@@H]4[C@@]5(C)CC[C@H](O)C(C)(C)[C@@H]5CC[C@]43C)[C@@H]12 | 0.995 ± 0.064 | 0.973 ± 0.053 | 0.978 ± 0.027 | 1.135 ± 0.0071 | 1.045 ± 0.0071
CC(=O)O[C@H](CC(=O)[O-])C[N+](C)(C)C | 1.06 ± 0.05 | 0.958 ± 0.044 | 0.956 ± 0.043 | 0.94 ± 0.073 | 0.996 ± 0.0057
COc1ccc([C@@H]2Sc3ccccc3N(CCN(C)C)C(=O)[C@@H]2OC(C)=O)cc1 | 0.931 ± 0.17 | 0.975 ± 0.028 | 1.01 ± 0.033 | 0.883 ± 0.029 | 0.989 ± 0.059
Cc1cccc(CN2CCN(C(c3ccccc3)c3ccc(Cl)cc3)CC2)c1 (stereo not given) | 1.06 ± 0.028 | 1.05 ± 0.028 | 0.987 ± 0.0099 | 1.02 ± 0.038 | 0.998 ± 0.046
CC(=O)O[C@H]1CC[C@]2(C)[C@H]3CC[C@@]4(C)[C@H](c5ccoc5)OC(=O)[C@H]5O[C@]54[C@]3(C)[C@H](OC(C)=O)C[C@H]2C1(C)C [3beta-ACETOXYDEOXODIHYDROGEDUNIN] | 1.03 ± 0.054 | 1.01 ± 0.077 | 0.949 ± 0.1 | 1.02 ± 0.061 | 1.04 ± 0.028
CC(=O)OCC[N+](C)(C)C | 0.987 ± 0.15 | 0.998 ± 0.059 | 0.982 ± 0.014 | 1.01 ± 0.023 | 0.992 ± 0.012
COc1cc(OC)c2c(=O)c(-c3ccc4c(c3)OCO4)coc2c1 | 0.9395 ± 0.00071 | 1 ± 0.16 | 0.9755 ± 0.005 | 1.02 ± 0.066 | 1.02 ± 0.028
CNC1(C)C2CCC(C2)C1(C)C (stereo not given) | 0.844 ± 0.018 | 0.972 ± 0.11 | 0.924 ± 0.038 | 1.05 ± 0.021 | 0.904 ± 0.054
CN(C)CCC=C1c2ccccc2COc2ccccc21 | 0.994 ± 0.052 | 1.01 ± 0.021 | 0.949 ± 0.032 | 1.06 ± 0.028 | 1.07 ± 0.014
CCn1cc(C(=O)O)c(=O)c2cc(F)c(N3CCNC(C)C3)c(F)c21 (stereo not given) | 0.971 ± 0.056 | 1.05 ± 0.057 | 0.98 ± 0.012 | 1.13 ± 0.057 | 0.997 ± 0.061
CC(C)(C)NCC(O)COc1cccc2c1CC(O)C(O)C2 (stereo not given) | 1.05 ± 0.11 | 0.929 ± 0.015 | 1.04 ± 0.028 | 1.02 ± 0.15 | 0.996 ± 0.063
CC(=O)O[C@H]1CC[C@@]2(C)[C@H](CC[C@@H]3[C@@H]2CC[C@]2(C)[C@@H]4[C@H](C[C@@H]32)O[C@]2(CC[C@@H](C)CO2)[C@H]4C)C1 | 1.01 ± 0.028 | 0.979 ± 0.1 | 0.977 ± 0.0014 | 0.836 ± 0.043 | 0.941 ± 0.083
COc1c2c(c(O)c3c4c(c(C)cc13)[C@@H]1O[C@@]3(C(OC)OC)O[C@@H]1[C@@](O[C@H]1CC(O)[C@@](O)(C(C)=O)C(C)O1)(O4)[C@@]3(O)Cn1cnc3nc(N)[nH]c(=O)c31)C(=O)C(O)CC2O[C@H]1CC(C)(O)[C@H](OC(C)=O)C(C)O1 (stereo not given in full) [Gutingimycin] | 0.932 ± 0.022 | 0.966 ± 0.0057 | 0.946 ± 0.059 | 0.87 ± 0.14 | 0.898 ± 0.07
COc1cc(O)c(C(=O)/C=C/c2ccc(O)c(OC)c2)c(OC)c1 | 1.025 ± 0.0071 | 1.03 ± 0.083 | 1.1 ± 0.071 | 0.882 ± 0.11 | 0.894 ± 0.037
O=C(Oc1cccc2cccnc12)c1ccccc1 | 0.999 ± 0.044 | 0.891 ± 0.029 | 1.03 ± 0.035 | 0.856 ± 0.071 | 0.871 ± 0.025
COc1ccc(NS(=O)(=O)c2ccc(N)cc2)nn1 | 0.99 ± 0.057 | 1.09 ± 0.042 | 1.02 ± 0.032 | 1.12 ± 0.19 | 0.914 ± 0.14
Cc1cccc(Nc2cc(Cl)nc(SCC(=O)O)n2)c1C | 0.964 ± 0.021 | 0.999 ± 0.044 | 0.9325 ± 0.0064 | 1.09 ± 0.014 | 1.085 ± 0.0071
C=CC[S+]([O-])C[C@H](N)C(=O)O (stereo not given in full) | 0.984 ± 0.018 | 0.903 ± 0.079 | 0.96 ± 0.016 | 0.986 ± 0.091 | 1.05 ± 0.042
CO/N=C(\C(=O)N[C@@H]1C(=O)N2C(C(=O)O)=C(COC(N)=O)CS[C@H]12)c1ccco1 | 0.915 ± 0.088 | 0.949 ± 0.023 | 0.938 ± 0.027 | 0.976 ± 0.1 | 1.13 ± 0.028
Cc1cc(C)nc(NS(=O)(=O)c2ccc(N)cc2)n1 | 1.07 ± 0.11 | 0.975 ± 0.078 | 1.03 ± 0.047 | 1.025 ± 0.0071 | 1.08 ± 0.05
O=C(O)CCCc1ccccc1 | 1.03 and 0.95 | 0.968 and 0.85 | 0.993 and 1 | 1.15 and 1.08 | 1.01 and 1.04
CC(=O)O[C@@H]1CC2C(C)(C)[C@H](O)C[C@H](O)[C@@]2(C)C2CC[C@]3(C)C(=CC(=O)O[C@@H]3c3ccoc3)[C@]21C (stereo not given in full) | 0.961 ± 0.098 | 0.982 ± 0.097 | 0.982 ± 0.011 | 1.07 ± 0.099 | 0.948 ± 0.088
COc1cc2c(cc1OC)C(=O)OC2 | 0.982 ± 0.054 | 1.12 | 1.025 ± 0.0071 | 1.22 ± 0.014 | 1.06 ± 0.014
Cc1c(C(=O)O)c(O)cc2c1C(=O)c1c(O)c([C@@H]3O[C@H](CO)[C@@H](O)[C@H](O)[C@H]3O)c(O)c(O)c1C2=O | 0.97 ± 0.032 | 1.01 ± 0.089 | 0.9855 ± 0.0078 | 1.08 ± 0.17 | 1.07 ± 0.14
